# From article PMC11006913
# Numbering of substitutions follows the chain as printed.
# How the values were obtained:
# Assay in all cases: PBM; 200 nM protein, PBS
# Conditions in all cases: dsDNA, one strand shown
# ALX4 [1] = target: ALX4 (Homo sapiens, UniProt Q9H161 200-286)
# ALX4 [2] = target: ALX4 (Homo sapiens, UniProt Q9H161 200-286, Q225E)
# MSX2 [3] = target: MSX2 (Homo sapiens, UniProt P35548 130-214, R199I)
# MSX2 [4] = target: MSX2 (Homo sapiens, UniProt P35548 130-214)
# MSX2 [5] = target: MSX2 (Homo sapiens, UniProt P35548 130-214, F161Y)
# NKX2-6 [6] = target: T1, NKX2-6 (Homo sapiens, UniProt A6NCS4 118-204)
# T1 sequence: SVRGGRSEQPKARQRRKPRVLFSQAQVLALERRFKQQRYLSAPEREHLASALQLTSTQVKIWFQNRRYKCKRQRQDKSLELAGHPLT
# NKX2-6 [7] = target: T2, NKX2-6 (Homo sapiens, UniProt A6NCS4 118-204, F151L)
# T2 sequence: T1 sequence with F34L
# PROP1 [8] = target: PROP1 (Homo sapiens, UniProt O75360 56-141)
# PROP1 [9] = target: PROP1 (Homo sapiens, UniProt O75360 56-141, R99H)
# PROP1 [10] = target: PROP1 (Homo sapiens, UniProt O75360 56-141, F88S)
# PAX4 [11] = target: T3, PAX4 (Homo sapiens, UniProt O43316 9-242, R200K)
# T3 sequence: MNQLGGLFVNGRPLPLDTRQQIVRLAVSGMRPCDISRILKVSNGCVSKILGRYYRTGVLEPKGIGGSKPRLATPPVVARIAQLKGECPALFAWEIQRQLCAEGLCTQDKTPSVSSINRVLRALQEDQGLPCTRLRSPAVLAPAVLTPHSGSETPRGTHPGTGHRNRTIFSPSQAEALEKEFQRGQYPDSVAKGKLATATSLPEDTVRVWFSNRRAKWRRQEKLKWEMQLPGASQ
# PRRX1 [12] = target: PRRX1 (Homo sapiens, UniProt P54821 80-166, F113S)
# PAX4 [13] = target: T4, PAX4 (Homo sapiens, UniProt O43316 9-242)
# T4 sequence: T3 sequence with K192R
# ALX1 [14] = target: ALX1 (Homo sapiens, UniProt Q15699 118-204, L144V)
# PAX4 [15] = target: T5, PAX4 (Homo sapiens, UniProt O43316 9-242, R200Q)
# T5 sequence: T3 sequence with K192Q
# ALX1 [16] = target: ALX1 (Homo sapiens, UniProt Q15699 118-204, L144R)
# PAX4 [17] = target: T6, PAX4 (Homo sapiens, UniProt O43316 9-242, F177V)
# T6 sequence: T3 sequence with F169V, K192R
# PAX4 [18] = target: T7, PAX4 (Homo sapiens, UniProt O43316 9-242, F177Y)
# T7 sequence: T3 sequence with F169Y, K192R
# HESX1 = HESX1 (Homo sapiens, UniProt Q9UBX0 95-180, F115L)
# PAX4 [19] = target: T8, PAX4 (Homo sapiens, UniProt O43316 9-242, R227W)
# T8 sequence: T3 sequence with K192R, R219W
# PRRX1 [20] = target: PRRX1 (Homo sapiens, UniProt P54821 80-166)
# PRRX1 (Homo sapiens, UniProt P54821 80-166), sequence (P54821 80-166): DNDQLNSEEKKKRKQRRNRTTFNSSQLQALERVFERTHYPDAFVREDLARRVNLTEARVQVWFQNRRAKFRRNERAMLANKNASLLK
# ALX4 (Homo sapiens, UniProt Q9H161 200-286), sequence (Q9H161 200-286): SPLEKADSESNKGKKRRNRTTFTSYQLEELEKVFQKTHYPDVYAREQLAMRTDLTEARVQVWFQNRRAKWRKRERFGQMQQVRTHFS
# ALX4 (Homo sapiens, UniProt Q9H161 200-286, Q225E), sequence (Q9H161 200-286 Q225E): as the sequence (Q9H161 200-286) above, with Q26E counted along it
# PROP1 (Homo sapiens, UniProt O75360 56-141), sequence (O75360 56-141): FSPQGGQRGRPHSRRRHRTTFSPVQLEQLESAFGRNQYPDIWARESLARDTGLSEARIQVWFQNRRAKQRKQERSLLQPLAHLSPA
# PROP1 (Homo sapiens, UniProt O75360 56-141, R99H), sequence (O75360 56-141 R99H): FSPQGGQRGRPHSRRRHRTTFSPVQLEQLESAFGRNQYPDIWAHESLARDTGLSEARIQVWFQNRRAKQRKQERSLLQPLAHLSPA
# PROP1 (Homo sapiens, UniProt O75360 56-141, F88S), sequence (O75360 56-141 F88S): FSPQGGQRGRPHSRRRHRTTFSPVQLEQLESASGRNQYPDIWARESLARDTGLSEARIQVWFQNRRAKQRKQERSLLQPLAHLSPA
# MSX2 (Homo sapiens, UniProt P35548 130-214), sequence (P35548 130-214): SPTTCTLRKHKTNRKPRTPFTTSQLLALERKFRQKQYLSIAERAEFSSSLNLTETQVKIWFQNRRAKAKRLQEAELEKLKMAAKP
# MSX2 (Homo sapiens, UniProt P35548 130-214, F161Y), sequence (P35548 130-214 F161Y): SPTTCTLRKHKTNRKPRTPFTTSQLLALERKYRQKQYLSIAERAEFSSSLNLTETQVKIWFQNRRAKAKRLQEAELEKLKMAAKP
# MSX2 (Homo sapiens, UniProt P35548 130-214, R199I), sequence (P35548 130-214 R199I): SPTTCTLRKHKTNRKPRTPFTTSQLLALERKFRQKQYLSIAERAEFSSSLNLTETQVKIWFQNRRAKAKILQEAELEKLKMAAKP
# ALX1 (Homo sapiens, UniProt Q15699 118-204, L144R), sequence (Q15699 118-204 L144R): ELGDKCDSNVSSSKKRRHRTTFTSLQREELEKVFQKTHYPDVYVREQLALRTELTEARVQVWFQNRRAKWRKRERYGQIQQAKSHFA
# ALX1 (Homo sapiens, UniProt Q15699 118-204, L144V), sequence (Q15699 118-204 L144V): as the sequence (Q15699 118-204 L144R) above, with R27V counted along it
# PRRX1 (Homo sapiens, UniProt P54821 80-166, F113S), sequence (P54821 80-166 F113S): as the sequence (P54821 80-166) above, with F34S counted along it
# HESX1, sequence (Q9UBX0 95-180 F115L): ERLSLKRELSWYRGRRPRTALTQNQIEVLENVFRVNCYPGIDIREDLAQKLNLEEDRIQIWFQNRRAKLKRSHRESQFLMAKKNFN
sequence,measurement,setting,value
CGCCCTTC,binding signal,ALX4 [1],"8.03 upbm affinity estimate (log intensity, higher = more binding, comparable within an allelic series)"
same,binding signal,ALX4 [2],"8.24 upbm affinity estimate (log intensity, higher = more binding, comparable within an allelic series)"
CGTGCTCC,binding signal,ALX4 [1],"8.3 upbm affinity estimate (log intensity, higher = more binding, comparable within an allelic series)"
same,binding signal,ALX4 [2],"8.41 upbm affinity estimate (log intensity, higher = more binding, comparable within an allelic series)"
ATTAACCA,binding signal,ALX4 [1],"12.4 upbm affinity estimate (log intensity, higher = more binding, comparable within an allelic series)"
same,binding signal,ALX4 [2],"11.3 upbm affinity estimate (log intensity, higher = more binding, comparable within an allelic series)"
CCGTCCCC,binding signal,ALX4 [1],"8.07 upbm affinity estimate (log intensity, higher = more binding, comparable within an allelic series)"
same,binding signal,ALX4 [2],"8.31 upbm affinity estimate (log intensity, higher = more binding, comparable within an allelic series)"
CCTGCGAG,binding signal,ALX4 [1],"7.97 upbm affinity estimate (log intensity, higher = more binding, comparable within an allelic series)"
same,binding signal,ALX4 [2],"7.97 upbm affinity estimate (log intensity, higher = more binding, comparable within an allelic series)"
same,binding signal,MSX2 [3],"9.6 upbm affinity estimate (log intensity, higher = more binding, comparable within an allelic series)"
same,binding signal,MSX2 [4],"9.6 upbm affinity estimate (log intensity, higher = more binding, comparable within an allelic series)"
same,binding signal,MSX2 [5],"9.61 upbm affinity estimate (log intensity, higher = more binding, comparable within an allelic series)"
CCACATGG,binding signal,ALX4 [1],"8.13 upbm affinity estimate (log intensity, higher = more binding, comparable within an allelic series)"
same,binding signal,ALX4 [2],"8.32 upbm affinity estimate (log intensity, higher = more binding, comparable within an allelic series)"
same,binding signal,NKX2-6 [6],"9.61 upbm affinity estimate (log intensity, higher = more binding, comparable within an allelic series)"
same,binding signal,NKX2-6 [7],"9.23 upbm affinity estimate (log intensity, higher = more binding, comparable within an allelic series)"
CACAGCTC,binding signal,ALX4 [1],"7.95 upbm affinity estimate (log intensity, higher = more binding, comparable within an allelic series)"
same,binding signal,ALX4 [2],"8.26 upbm affinity estimate (log intensity, higher = more binding, comparable within an allelic series)"
same,binding signal,PROP1 [8],"6.72 upbm affinity estimate (log intensity, higher = more binding, comparable within an allelic series)"
same,binding signal,PROP1 [9],"6.77 upbm affinity estimate (log intensity, higher = more binding, comparable within an allelic series)"
same,binding signal,PROP1 [10],"6.99 upbm affinity estimate (log intensity, higher = more binding, comparable within an allelic series)"
AGGAGGCG,binding signal,ALX4 [1],"8.14 upbm affinity estimate (log intensity, higher = more binding, comparable within an allelic series)"
same,binding signal,ALX4 [2],"8.12 upbm affinity estimate (log intensity, higher = more binding, comparable within an allelic series)"
same,binding signal,MSX2 [3],"9.45 upbm affinity estimate (log intensity, higher = more binding, comparable within an allelic series)"
same,binding signal,MSX2 [4],"9.43 upbm affinity estimate (log intensity, higher = more binding, comparable within an allelic series)"
same,binding signal,MSX2 [5],"9.49 upbm affinity estimate (log intensity, higher = more binding, comparable within an allelic series)"
TAAATTTA,binding signal,ALX4 [1],"12.2 upbm affinity estimate (log intensity, higher = more binding, comparable within an allelic series)"
same,binding signal,ALX4 [2],"11 upbm affinity estimate (log intensity, higher = more binding, comparable within an allelic series)"
CGGGCCTC,binding signal,ALX4 [1],"8.16 upbm affinity estimate (log intensity, higher = more binding, comparable within an allelic series)"
same,binding signal,ALX4 [2],"8.25 upbm affinity estimate (log intensity, higher = more binding, comparable within an allelic series)"
same,binding signal,PROP1 [8],"6.76 upbm affinity estimate (log intensity, higher = more binding, comparable within an allelic series)"
same,binding signal,PROP1 [9],"6.84 upbm affinity estimate (log intensity, higher = more binding, comparable within an allelic series)"
same,binding signal,PROP1 [10],"6.55 upbm affinity estimate (log intensity, higher = more binding, comparable within an allelic series)"
AATTATGT,binding signal,PAX4 [11],"11.6 upbm affinity estimate (log intensity, higher = more binding, comparable within an allelic series)"
same,binding signal,PRRX1 [12],"11 upbm affinity estimate (log intensity, higher = more binding, comparable within an allelic series)"
same,binding signal,PAX4 [13],"12.1 upbm affinity estimate (log intensity, higher = more binding, comparable within an allelic series)"
same,binding signal,ALX1 [14],"11.4 upbm affinity estimate (log intensity, higher = more binding, comparable within an allelic series)"
same,binding signal,PAX4 [15],"11.8 upbm affinity estimate (log intensity, higher = more binding, comparable within an allelic series)"
same,binding signal,ALX1 [16],"11.1 upbm affinity estimate (log intensity, higher = more binding, comparable within an allelic series)"
same,binding signal,PAX4 [17],"10.7 upbm affinity estimate (log intensity, higher = more binding, comparable within an allelic series)"
same,binding signal,PAX4 [18],"11 upbm affinity estimate (log intensity, higher = more binding, comparable within an allelic series)"
same,binding signal,PROP1 [8],"11 upbm affinity estimate (log intensity, higher = more binding, comparable within an allelic series)"
same,binding signal,PROP1 [9],"10.7 upbm affinity estimate (log intensity, higher = more binding, comparable within an allelic series)"
same,binding signal,PROP1 [10],"7.74 upbm affinity estimate (log intensity, higher = more binding, comparable within an allelic series)"
same,binding signal,HESX1,"7.75 upbm affinity estimate (log intensity, higher = more binding, comparable within an allelic series)"
same,binding signal,PAX4 [19],"11 upbm affinity estimate (log intensity, higher = more binding, comparable within an allelic series)"
same,binding signal,PRRX1 [20],"13.3 upbm affinity estimate (log intensity, higher = more binding, comparable within an allelic series)"
